Most compounds without a hit are left out; they make up all but 2.2% or so of the library.
EBNA-1 inhibitor: blocks EBNA-1 binding to DNA. EBNA-1 DNA binding, fluorescence polarization. inhibition, % at 14.8 µM. 300,000 tested, 0.34% active; in the data active = inhibition above about 28%
NALP1 yeast inh: NALP1 inhibition; S. cerevisiae NALP1/ASC/caspase-1 growth, X-gal OD620, 72 h; inhibition, % at 10 µM; 280,000 tested, 0.61% active; AID 2071; in the data active = inhibition mostly above about 24%, no sharp cut-off; inactive = mostly below about 32%
PolyA inhibitor: blocks polyadenylation in yeast reporter cells; activity score, % at 12 µM; S. cerevisiae SKY197-pL101 polyadenylation reporter, beta-gal luminescence; efflux-impaired pdr1/pdr3 knockout yeast; score 100 = 6 SD above DMSO; AID 1875; 300,000 tested, 0.02% active;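 active = lowest replicate activity score at least 50, where 100 means six control SD above control mean; inconclusive = lowest score under 50 but half or more replicates reach 50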;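 also: yeast exposed to compound for 9 h at 30 °C; higher score means more reporter readthrough which indicates perturbed polyadenylation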
dFosB act-1: enhances mouse delta FosB homodimer DNA binding | P13346 | purified delta FosB, TAMRA-CDK5 oligo fluorescence polarization; percent of positive-control signal above neutral wells | activation, % at 25 µM | 340,000 tested, 0.99% active | AID 493131;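 active = mean activation above about 17%, with every replicate also reaching it, limit read from the data, passing the limit was not always enough; inconclusive = only one of the two conditions met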
Target sequence (P13346 whole entry, looked up): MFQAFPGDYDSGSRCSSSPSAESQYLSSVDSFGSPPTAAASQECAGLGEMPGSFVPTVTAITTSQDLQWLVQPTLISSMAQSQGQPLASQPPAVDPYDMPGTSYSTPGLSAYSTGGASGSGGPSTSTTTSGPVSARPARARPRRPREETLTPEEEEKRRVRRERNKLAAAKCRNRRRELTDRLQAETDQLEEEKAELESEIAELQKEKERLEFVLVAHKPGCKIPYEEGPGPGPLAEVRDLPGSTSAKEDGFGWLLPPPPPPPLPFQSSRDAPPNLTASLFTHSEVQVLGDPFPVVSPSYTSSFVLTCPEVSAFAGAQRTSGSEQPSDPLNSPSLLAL
ZTA counter: ZTA (EBV) inhibition in EBNA-1 counter-screen; P03206; ZTA-DNA binding, fluorescence polarization; inhibition, % at 11 µM; 320,000 tested, 0.15% active; in the data active = inhibition above about 33%
Target sequence (P03206 whole entry, looked up): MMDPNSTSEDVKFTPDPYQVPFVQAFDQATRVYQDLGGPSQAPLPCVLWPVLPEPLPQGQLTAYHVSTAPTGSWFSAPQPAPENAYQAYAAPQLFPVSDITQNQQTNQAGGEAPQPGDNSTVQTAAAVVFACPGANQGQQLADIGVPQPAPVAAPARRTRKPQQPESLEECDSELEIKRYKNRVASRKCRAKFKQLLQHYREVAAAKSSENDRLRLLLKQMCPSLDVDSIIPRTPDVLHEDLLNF
NALP3 yeast inh: NALP3 inhibition in yeast | Yeast reconstituted NLRP3/ASC/caspase-1, beta-gal luminescence, 24 h | inhibition, % at 10 µM | 330,000 tested, 0.39% active;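 active = inhibition of 50% or more; inactive = inhibition below 50%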;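 also: plate controls were induced DMSO wells for no effect and uninduced yeast grown without galactose for full effect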
dFosB act-2: delta FosB (mouse) homodimer activation; purified delta FosB, TAMRA-CDK5 oligo fluorescence polarization; normalised: neutral wells 0, positive control 100; AID 588690; activation, % at 24.9 µM; 2,400 tested, under 10 active; shares compounds with dFosB act-1;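 active = highest replicate activation at or above 34% and every replicate reaching that threshold; inconclusive = meets only one of the two criteria; inactive = meets neither criterion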;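 also: higher polarization means more probe DNA bound by delta FosB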
Active calls of the source: *; ? = inconclusive; nt = no result shown.

SMILES	EBNA-1 inhibitor	NALP1 yeast inh	PolyA inhibitor	dFosB act-1	ZTA counter	NALP3 yeast inh	dFosB act-2
CN(CCCNC(=O)c1ccccc1F)CCCNC(=O)c1ccccc1F	11	15	-7	6	3	12	nt
CCOC(=O)[C@H]1[C@H]2COc3cc(OC)ccc3[C@@H]2N2C(=O)N(c3ccc(Cl)cc3)C(=O)[C@@]12C	4	16	8	-4	18	-4	nt
CC(=O)Nc1cc2cc(NS(=O)(=O)c3ccc(Cl)cc3)ccc2oc1=O	5	nt	10	93*	-4	5	1
CCOc1cc(/C=C2/NC(=O)N(CC(=O)Nc3cccc(C)c3)C2=O)ccc1OC	-2	8	4	-6	4	6	nt
O=C(CCc1nc2ccccc2c(=O)[nH]1)NCCN1C(=O)S/C(=C\c2ccc(OC(F)F)cc2)C1=O	nt	nt	nt	47*	nt	nt	-8
O=C(COc1ccc2c(-c3ccccc3)cc(=O)oc2c1)Nc1ccc(CN2CCOCC2)cc1	-9	24	1	27*	-6	7	2
CN(C)c1ccc(/C=C/c2cccc[n+]2[O-])cc1	-4	-1	-12	-5	-9	20	nt
CCOC(=O)Cn1c(=NC(=O)c2sc3ccccc3c2Cl)sc2cc(S(N)(=O)=O)ccc21	17	42	1	92*	12	nt	-4
C[C@H]1CN([C@@H](C)CO)C(=O)c2cccc(NC(=O)C3CC3)c2O[C@H]1CN(C)S(=O)(=O)c1ccccc1	nt	nt	nt	0	nt	10	nt
N#C/C(=C/c1ccc(F)cc1)c1nnc(NC(=O)c2ccccc2)s1	8	nt	7	21*	-3	17	-6
Cc1cccc(NC(=O)COC(=O)c2ccc(S(=O)(=O)N3CCCCCC3)cc2)c1	nt	nt	nt	-2	nt	10	nt
CC(=O)NCCNC(=O)c1ccc(Cn2c(=O)[nH]c3ccsc3c2=O)cc1	nt	9	8	-3	nt	10	nt
CCOC(=O)CSc1nnc(NC(=O)c2ccc3c(c2)OCO3)s1	6	14	2	41*	8	20	1
CC1CCN(S(=O)(=O)c2ccc(C(=O)Nc3sccc3C(N)=O)cc2)CC1	-4	16	16	53*	-10	12	3
C/C(=N/NC(=O)c1ccc2c(c1)OCO2)c1ccc(NC(=O)c2ccc(F)cc2)cc1	nt	10	nt	43*	nt	13	2
COc1cc(NC(=O)c2ccc(Cl)cc2Cl)ccc1-c1cc2ccccc2oc1=O	-12	0	-4	24*	-12	0	6
C#CCOCCOCCOCCNc1nc(N2CCN(C(=O)[C@H]([C@@H](C)CC)n3cc([C@@H](N)Cc4ccc(O)cc4)nn3)CC2)nc(N2CCN(C(=O)[C@H](CCCCN)n3cc([C@@H](N)C(C)CC)nn3)CC2)n1 (some centres not stated)	13	3	-10	23*	1	24	4
CC(C)(C)c1ccc(C(=O)Cn2nc(C(=O)O)c3ccccc3c2=O)cc1	3	16	-14	29*	17	-9	6
Cc1nnc(NC(=O)c2ccc(-c3cccc(C(F)(F)F)c3)o2)s1	-2	12	nt	30*	0	-5	?
COc1ccc(C)c2sc(NC(=O)c3cccc(N4C(=O)CCC4=O)c3)nc12	5	17	?	53*	14	7	7
CCCc1cc(=O)[nH]c(SCC(=O)Nc2ccc(OCc3ccccc3)cc2)n1	nt	nt	nt	28*	-5	16	0
CCOc1cc(/C=N/NC(=O)C(O)(c2ccccc2)c2ccccc2)ccc1OC(=O)c1ccco1	-8	nt	6	2	-8	-15	nt
O=C(CSc1nnnn1-c1ccccc1)Nc1ccccc1	4	18	4	-4	9	23	nt
Nc1ccc(C(=O)OCC(=O)N2c3ccccc3Sc3ccccc32)cc1[N+](=O)[O-]	-9	22	nt	-8	-1	nt	nt
NS(=O)(=O)c1ccc(CCNC(=O)C2CCC(Cn3c(=S)[nH]c4ccccc4c3=O)CC2)cc1 (configuration not stated)	0	-2	0	18*	17	20	3
SMILES	EBNA-1 inhibitor	NALP1 yeast inh	PolyA inhibitor	dFosB act-1	ZTA counter	NALP3 yeast inh	dFosB act-2
CC(=O)Nc1ccc(C(=O)OCC(=O)c2cccc([N+](=O)[O-])c2)cc1	1	31	2	-2	0	0	nt
CC(C)c1ccc(OC(=O)c2cccc(S(=O)(=O)N3CCN(C)CC3)c2)cc1	0	3	-12	-3	-10	16	nt
O=C(Nc1ccc(NC(=O)c2cc3ccccc3o2)cc1)c1ccc2c(c1)OCCO2	14	-13	3	42*	14	-3	-1
CN(C)c1nc(N/N=C\c2ccc(Cl)c([N+](=O)[O-])c2)nc(Nc2ccc(F)cc2)n1	-2	nt	-8	118*	-14	46	-17
Oc1[nH]c2ccccc2c1N=Nc1ccc(F)cc1	8	2	-4	-1	9	-5	nt
O=C(O)c1ccc(Cl)c(S(=O)(=O)Nc2ccc(S(=O)(=O)N3CCCC3)cc2)c1	nt	nt	nt	-1	nt	-4	nt
Cc1ccc(S(=O)(=O)N2CCC(C(=O)N3CC(C)OC(C)C3)CC2)cc1 (configuration not stated)	8	-4	-6	0	11	8	nt
COc1cccc(CNC(=O)CCCn2c(=S)[nH]c3cc4c(cc3c2=O)OCO4)c1	8	8	-17	32*	4	14	3
O=C(Nc1nnc(COc2ccc(F)cc2)s1)Nc1ccccc1F	7	nt	-9	nt	4	22	nt
CN(C)c1ccc(C(C[N+](=O)[O-])c2c(N)n(C)c(=O)n(C)c2=O)c(F)c1C#N (configuration not stated)	5	26	-5	-1	1	24	nt
COc1ccc(NC(=O)C2CCN(c3nc(-c4ccc(OC)cc4)no3)CC2)cc1	-2	13	-7	29*	2	7	-6
CCOc1ccc2nc(NC(=O)c3ccc(OC)c(S(=O)(=O)N4CCOCC4)c3)sc2c1	-6	-1	8	26*	11	5	5
COc1ccc(N(C(=O)c2snc(C(N)=O)c2N)C(C(=O)NC2CCCCC2)c2ccc(F)cc2)c(OC)c1 (configuration not stated)	-3	13	-4	40*	15	13	0
CC[n+]1c(/C=C(\C)SC)sc2ccccc21	4	-4	8	-5	3	3	nt
CC(=O)Nc1ccc(NC(=O)c2ccc(NC(=O)c3ccccc3)cc2)cc1	26	6	17	27*	2	5	4
O=C(Cn1nnc(-c2ccccc2F)n1)Nc1cccc2ncccc12	-6	5	-6	26*	17	9	6
O=C(CSc1ncnc2[nH]ncc12)Nc1nc(-c2ccc(F)c(F)c2)cs1	8	-8	4	33*	-5	2	-1
O=C(Nc1ccccc1)c1ccc(C(=O)Nc2ccccc2)nc1	-1	9	-10	-4	2	15	nt
C=CC[C@@H](CC(=O)OC(C)(C)C)C(=O)OC[C@@H]1CCCN1C(=O)[C@@H](CC=C)CC(=O)N(CCO)Cc1ccccc1	nt	nt	nt	7	nt	4	nt

Screens (PubChem BioAssay)
